# Data from ChEMBL document CHEMBL2218924, “A broad activity screen in support of a chemogenomic map for kinase signalling research and drug discovery” (Biochem J, 2013).
# What was measured:
# [1] = target: T1, CDK9/cyclin T1 (Homo sapiens) (UniProt O60563+P50750); details: at 1 µM
# [2] = target: T1, CDK9/cyclin T1 (Homo sapiens); details: at 10 µM
# [3] = target: T2, Serine/threonine-protein kinase Chk1 (Homo sapiens) (UniProt O14757); details: at 1 µM
# T2 sequence (whole entry): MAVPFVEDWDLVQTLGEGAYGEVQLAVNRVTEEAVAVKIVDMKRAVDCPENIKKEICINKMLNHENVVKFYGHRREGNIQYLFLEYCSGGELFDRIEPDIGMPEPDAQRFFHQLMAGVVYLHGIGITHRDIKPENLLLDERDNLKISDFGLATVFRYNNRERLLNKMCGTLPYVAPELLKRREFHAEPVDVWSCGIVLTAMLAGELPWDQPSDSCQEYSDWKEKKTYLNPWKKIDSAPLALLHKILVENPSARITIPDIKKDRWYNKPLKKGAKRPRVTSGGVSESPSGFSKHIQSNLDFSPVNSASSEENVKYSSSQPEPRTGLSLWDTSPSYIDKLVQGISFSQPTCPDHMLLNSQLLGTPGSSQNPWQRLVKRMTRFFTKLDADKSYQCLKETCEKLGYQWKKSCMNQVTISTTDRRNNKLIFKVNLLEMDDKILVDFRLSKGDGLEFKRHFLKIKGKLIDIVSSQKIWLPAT
# [4] = target: T2, Serine/threonine-protein kinase Chk1 (Homo sapiens); details: at 10 µM
# [5] = target: Serine/threonine-protein kinase Chk2 (Homo sapiens) (UniProt O96017); details: at 1 µM
# Sequence of Serine/threonine-protein kinase Chk2 (Homo sapiens) (O96017 whole entry, canonical isoform): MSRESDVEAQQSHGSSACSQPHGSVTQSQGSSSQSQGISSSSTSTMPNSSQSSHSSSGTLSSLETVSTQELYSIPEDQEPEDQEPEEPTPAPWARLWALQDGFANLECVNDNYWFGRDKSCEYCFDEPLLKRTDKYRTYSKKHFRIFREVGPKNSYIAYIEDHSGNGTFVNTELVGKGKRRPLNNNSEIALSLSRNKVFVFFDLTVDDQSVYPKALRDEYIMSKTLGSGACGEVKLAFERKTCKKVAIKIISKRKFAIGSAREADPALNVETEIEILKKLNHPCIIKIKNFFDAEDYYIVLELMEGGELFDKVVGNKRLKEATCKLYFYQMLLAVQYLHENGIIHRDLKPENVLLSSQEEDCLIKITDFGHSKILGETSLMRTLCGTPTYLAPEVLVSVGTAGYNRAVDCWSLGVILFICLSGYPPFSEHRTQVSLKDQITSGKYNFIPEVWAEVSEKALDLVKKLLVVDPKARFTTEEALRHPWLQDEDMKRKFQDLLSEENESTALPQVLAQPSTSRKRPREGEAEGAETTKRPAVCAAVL
# [6] = target: Serine/threonine-protein kinase Chk2 (Homo sapiens) (UniProt O96017); details: at 10 µM
# [7] = target: Casein kinase I isoform gamma-1 (Homo sapiens) (UniProt Q9HCP0); details: at 1 µM
# Sequence of Casein kinase I isoform gamma-1 (Homo sapiens) (Q9HCP0 whole entry, looked up, canonical isoform): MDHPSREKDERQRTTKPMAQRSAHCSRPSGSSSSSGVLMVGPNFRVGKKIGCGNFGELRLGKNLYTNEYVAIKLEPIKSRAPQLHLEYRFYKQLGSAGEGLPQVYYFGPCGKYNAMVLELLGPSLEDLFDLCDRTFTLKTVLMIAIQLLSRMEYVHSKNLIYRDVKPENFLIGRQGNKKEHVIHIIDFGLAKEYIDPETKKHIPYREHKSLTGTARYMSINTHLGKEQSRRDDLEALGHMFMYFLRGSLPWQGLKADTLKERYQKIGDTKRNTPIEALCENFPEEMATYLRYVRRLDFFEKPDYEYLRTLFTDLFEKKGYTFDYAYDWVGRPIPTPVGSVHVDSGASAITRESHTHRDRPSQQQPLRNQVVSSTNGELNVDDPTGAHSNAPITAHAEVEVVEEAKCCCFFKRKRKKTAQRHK
# [8] = target: Casein kinase I isoform gamma-1 (Homo sapiens) (UniProt Q9HCP0); details: at 10 µM
# [9] = target: Casein kinase I isoform delta (Homo sapiens) (UniProt P48730); details: at 1 µM
# Sequence of Casein kinase I isoform delta (Homo sapiens) (P48730 whole entry, looked up, canonical isoform): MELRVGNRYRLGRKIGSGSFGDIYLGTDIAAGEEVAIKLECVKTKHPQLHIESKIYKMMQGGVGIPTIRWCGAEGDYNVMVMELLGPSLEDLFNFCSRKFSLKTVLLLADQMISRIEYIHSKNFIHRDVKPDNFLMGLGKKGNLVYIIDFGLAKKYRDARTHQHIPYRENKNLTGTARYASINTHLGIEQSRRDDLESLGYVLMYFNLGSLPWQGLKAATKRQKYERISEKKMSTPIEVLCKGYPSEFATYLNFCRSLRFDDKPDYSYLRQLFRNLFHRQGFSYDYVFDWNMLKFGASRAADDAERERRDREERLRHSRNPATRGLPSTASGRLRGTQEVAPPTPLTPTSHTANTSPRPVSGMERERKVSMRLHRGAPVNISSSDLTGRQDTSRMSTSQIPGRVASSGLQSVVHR
# [10] = target: Casein kinase I isoform delta (Homo sapiens) (UniProt P48730); details: at 10 µM
Compound,residual activity [1] [%],residual activity [2] [%],residual activity [3] [%],residual activity [4] [%],residual activity [5] [%],residual activity [6] [%],residual activity [7] [%],residual activity [8] [%],residual activity [9] [%],residual activity [10] [%]
COc1ccc(C(=O)Nc2sc3c(c2C(N)=O)CCCC3)cc1OC,96,97,81,104,77,98,84,103,89,96
CC(=O)O/N=C1\C(=C2\C(=O)Nc3cc(Br)ccc32)Nc2ccccc21,63,51,95,65,71,26,99,82,78,48
O=c1cc(-c2cccc3c2Sc2ccccc2S3)oc(N2CCOCC2)c1,100,89,97,94,106,87,101,43,92,44
COc1cccc(-c2cc(=O)c3ccccc3o2)c1N,104,108,104,90,85,72,95,88,102,87
COc1ccc(OC)c2c(=S)c3ccccc3[nH]c12,95,83,108,88,106,68,99,77,101,74
Oc1c2ccccc2c2c3c(cccc13)N=N2,96,55,72,32,29,2,99,48,5,1
Oc1ccc(-c2nc(-c3ccc(F)cc3)c(-c3ccncc3)[nH]2)cc1,94,65,103,92,89,68,82,59,7,-1
CC#CC(=O)Nc1cc2c(Nc3ccc(F)c(Cl)c3)ncnc2cn1,97,96,89,98,99,108,89,95,93,106
CCN(CC)C(=O)c1ccc(Nc2nc(OCC3CCCCC3)c3nc[nH]c3n2)cc1,46,8,57,10,55,12,42,7,71,34
CCN(CC)CCCCN1c2ccccc2Oc2ccc(Cl)cc21,108,108,99,103,94,103,102,103,95,96
Oc1n[nH]c2nnc(-c3c(-c4ccccc4)nn4ccccc34)cc12,90,99,93,81,19,11,94,83,84,54
Ic1cccc(CSc2nnc(-c3ccncc3)o2)c1,75,87,57,49,72,65,101,84,83,75
CCOc1cc2ncnc(Nc3cccc(Br)c3)c2cc1OCC,94,82,85,82,91,47,91,87,84,51
COc1cc2ncnc(Nc3ccc(Oc4ccccc4)cc3)c2cc1OC,99,93,76,88,24,8,93,89,83,101
O=C1Nc2ccc(Br)cc2/C1=C\c1cc2c([nH]1)CCCC2,104,97,78,81,44,42,,,,
O=C1NC(=O)c2cc(Nc3ccc(F)cc3)c(Nc3ccc(F)cc3)cc21,100,88,85,103,84,77,86,68,84,45
COc1ccc(S(=O)(=O)N(CCO)c2ccccc2CN(C)C/C=C/c2ccc(Cl)cc2)cc1,87,113,92,89,103,73,103,75,87,66
Oc1ccc(Nc2nc(-c3ccc(Cl)cc3)cs2)cc1,104,99,99,104,64,40,113,98,79,72

Compound,residual activity [1] [%],residual activity [2] [%],residual activity [3] [%],residual activity [4] [%],residual activity [5] [%],residual activity [6] [%],residual activity [7] [%],residual activity [8] [%],residual activity [9] [%],residual activity [10] [%]
Cn1cc(/C=C2\C(=O)Nc3ccc(S(N)(=O)=O)cc32)c2ccccc21,62,55,16,7,4,1,88,52,93,59
O=Nc1c(-c2c(O)[nH]c3ccccc23)[nH]c2ccccc12,26,11,65,30,13,2,57,19,14,4
Cn1nc2c3c(cccc31)C(=O)c1ccccc1-2,94,90,94,75,75,40,99,82,15,1
Cn1cnc2cc3c(Nc4cccc(Br)c4)ncnc3cc21,108,93,95,92,89,56,84,81,87,64
Cc1nc(-c2ccccc2)c(-c2ccncc2)o1,111,98,102,98,91,72,111,82,44,8
Cc1cc2ncc(-c3ccccc3)nc2cc1C,105,85,94,92,84,89,93,87,87,55
CC[n+]1c(/C=C/N(C)c2ccccc2)n(-c2ccccc2)c2ccc(-c3nc4ccccc4s3)cc21,119,125,94,83,92,80,84,100,87,93
C[C@@H](N)[C@H]1CC[C@H](C(=O)Nc2ccncc2)CC1,97,57,107,104,103,97,102,99,103,110
O=C1NC(=O)c2c1c1c3ccccc3[nH]c1c1[nH]c3cc(Br)ccc3c21,82,76,77,47,33,30,104,88,92,90
CNc1cc2c(Nc3cccc(Br)c3)ncnc2cn1,86,86,88,77,97,56,101,69,111,90
c1ccc2c(-c3ccncc3)c[nH]c2c1,67,20,89,80,86,100,96,95,85,81
N#CCCc1ccc2c(c1)-c1[nH]c3ccc([N+](=O)[O-])cc3c1CC(=O)N2,1,0,39,16,4,0,,,,
Cc1ccc(NC2=CC(=O)c3sc(C)nc3C2=O)cc1,104,106,96,87,96,82,97,88,96,88
O=C1NC(=O)/C(=C/c2ccc3c(c2)OC(F)(F)O3)S1,94,77,94,88,93,85,95,94,80,65
c1ccc(-c2n[nH]cc2-c2ccnc3ccccc23)nc1,103,67,89,91,90,88,89,47,25,2
O=C(O)c1ccc2c3c1cccc3c(=O)n1c3ccccc3nc21,75,30,99,94,86,38,99,65,87,58
O=C1NC(=O)/C(=C\c2ccc3nccnc3c2)S1,60,14,85,91,78,33,92,44,88,46
